# Assay outcomes as filed in PubChem.
# The list is not random: actives were taken first. Their share in the collection is about 1.7%.
# GLP1R inv ag – qHTS of GLP-1 Receptor Inverse Agonists (Inhibition Mode). Glucagon-like peptide 1 receptor (Homo sapiens), P43220. HEK293 GLP-1R CRE-luciferase, luminescence, 24 h; GLP-1R form is constitutively active. Potency, µM (titrated, usually from 38.3 µM), inactives show top-dose activity change, negative = inhibition, hits mostly inhibitors. 410,000 compounds, 1.6% hits. AID 624417, 2012; also: % is scaled to controls: 0 for no effect and ±100 for the full control effect; nearly all actives have a fitted effect of over 55% in size
# Target sequence (P43220 whole entry, looked up): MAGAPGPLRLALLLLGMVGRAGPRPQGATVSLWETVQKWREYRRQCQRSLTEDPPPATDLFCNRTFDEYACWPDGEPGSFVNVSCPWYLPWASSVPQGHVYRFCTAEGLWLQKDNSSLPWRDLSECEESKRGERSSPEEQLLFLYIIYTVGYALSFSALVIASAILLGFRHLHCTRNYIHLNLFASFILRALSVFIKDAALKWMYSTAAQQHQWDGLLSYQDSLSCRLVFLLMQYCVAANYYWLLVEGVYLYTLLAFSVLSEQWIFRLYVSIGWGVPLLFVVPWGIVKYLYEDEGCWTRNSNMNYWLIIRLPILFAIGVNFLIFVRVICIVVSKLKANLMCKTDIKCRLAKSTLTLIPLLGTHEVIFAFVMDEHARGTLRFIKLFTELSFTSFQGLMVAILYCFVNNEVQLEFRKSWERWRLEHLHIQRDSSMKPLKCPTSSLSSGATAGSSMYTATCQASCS
#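 HEK293 cells stably co-expressing a cAMP-responsive luciferase reporter and constitutively active GLP-1R were seeded, incubated 12 h, then exposed to compounds for 24 h at 37 C. Luminescence was read 12 min after detection reagent; inverse agonists lower signal.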
# GLP-1R agonist – qHTS of GLP-1 Receptor Agonists | Glucagon-like peptide 1 receptor (Homo sapiens), P43220 | HEK293 GLP-1R CRE-luciferase, luminescence, 4-6 h; cells express a hypersensitive GLP-1R form | Potency, µM (titrated, usually from 45.6 µM), for the others: at the top dose activation, most hits filed as activators | 380,000 compounds, 0.007% hits; also: % of control where 0% means no effect
# PTHR1 ag – qHTS for PTHR1 Agonists: Primary Screen. Parathyroid hormone/parathyroid hormone-related peptide receptor (Homo sapiens), Q03431. HEK293 GP2 PTHR1 cells, GloSensor cAMP luminescence, 1 h. Potency, µM (doses to about 115 µM), inactives show top-dose activation, actives largely listed as activators. 410,000 compounds, 0.075% hits; also: nearly all actives have a fitted effect of over 55% in size
#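 HEK-293-derived GP2 cells expressing PTHR1 and a GloSensor cAMP reporter, 3,000/well, plated overnight, given luciferin plus IBMX (each 0.5 mM as added) for 1 h at 37 °C, then compound for 1 h at 37 °C. Luminescence was read after 15 min at room temperature.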
# RGS4 inhibitor – Inhibitors of Regulator of G Protein Signaling (RGS) 4: qHTS; Transcreener GDP fluorescence polarization, RGS4-accelerated GTP hydrolysis; Potency, µM (doses to about 114 µM), for inactives: at the highest dose activity change, negative = inhibition, hits mostly inhibitors; 390,000 compounds, 0.039% hits; also: % is scaled to controls: 0 for no effect and ±100 for the full control effect; nearly all actives have a fitted effect of over 75% in size
#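 MLSMR compounds (23 nl, pin-transferred) preincubated 10 min at room temperature with a 500nM (2x) first reagent, then RGS4 at 900nM (2x) plus Transcreener GDP mix added; fluorescence polarization (620/688 nm) read before and after 90 min at 30 °C.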
# HEK293 tox – qHTS of GLP-1 Receptor Inverse Agonists: Cytotox Screen. HEK293 cAMP-luciferase reporter cells, luminescence, 24 h. Potency, µM (top dose mostly 38.3 µM), for inactives: at the top dose activity change, negative = inhibition, actives largely listed as inhibitors. 410,000 compounds, 0.13% hits. AID 624418, 2012;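 also: loss of luciferase light is scored as toxicity; % is scaled to controls: 0 for no effect and ±100 for the full control effect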
#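 1536-well qHTS counterscreen of the MLSMR; 200 cells/uL, 12 h pre-incubation, 23 nL cpd, 24 h at 37 deg C 5% CO2, luciferase detection reagent, 12 min RT, luminescence. Inhibition = undesired.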
# * marks the source's active call; other numbers are inactive results; i = inactive; ? = inconclusive; / = no result given; ! = a repeat was not active; [ ] = remark or other dose. Calls follow the shape of the dose curve; as a rule, active = well fitted curve in the direction sought with a large enough effect; inconclusive = small, poorly fitted or top-dose-only effect, or another doubt; inactive = no such curve, though single readings can be large; an effect the other way counts as inactive or inconclusive. Potency is read from the fitted curve at half-maximal effect.
SMILES,GLP1R inv ag,GLP-1R agonist,PTHR1 ag,RGS4 inhibitor,HEK293 tox
COc1ccc(CCNC(=O)C(C)SCC(=O)Nc2ccc(F)cc2)cc1 (stereo not given),?,9%,i,-12%,-4%
CCc1ccc(NC(=O)c2c(Cl)nc(C)c(Cl)c2C)cc1,4µM*,8%,-19%,-2%,-5%
COc1ccc2c(=O)c(-c3ccc(C)cc3)c(-c3ccccc3)oc2c1,7.9µM*,-3%,-8%,20%,4%
CC(C)C[C@H](NC(=O)c1[nH]cnc1C(=O)N[C@@H](C)c1ccccc1)C(=O)OC(C)(C)C,10µM*,7%,-90%,1%,?
O=C(NCc1ccc(Cl)cc1)C1CCN(S(=O)(=O)c2ccc3c(c2)CCCN3C(=O)C2CCC2)CC1,?,/,-17%,-31%,-12%
CC1CCCN(S(=O)(=O)c2ccc(NC(=O)CN3CCCCC3)cc2)C1 (stereo not given),22µM*,18%,17%,27%,1%
CSCCC(NC(=O)c1ccccc1)C(=O)N1CC=C(c2ccccc2)CC1 (stereo not given),10µM*,-3%,-27%,-18%,-22%
COCCNC(=O)C1(C)CCCN(Cc2ccc(C)c3ccccc23)C1 (stereo not given),-28%,-2%,-9%,/,4%
CCOC(=O)C1=C(C)c2ccccc2N(C(=O)OC)C1(C)C(=O)OCC (stereo not given),10%,23%,i,?,-15%
COc1ccc(/C=C/c2ccc3c(Br)ccc(O)c3n2)cc1,0%,8%,-18%,-7%,-3%
Cc1ccc(NC(=S)N=Nc2c(O)n(C)c3ccc(S(=O)(=O)N4CCOCC4)cc23)cc1,-7%,9%,-12%,?,0.63µM*
CC(C)(C)C(=O)Nc1ccc2c(c1)C(=O)C(=O)c1ccccc1-2,/,/,/,-42%,/
CC(C)NC(=O)NC(=O)COC(=O)c1c2c(nc3ccccc13)CCC2,10µM*,6%,-43%,-7%,?
CCOC(=O)CCC(=O)OC1C(OC2C(C)C(OC3CC(C)(OC)C(O)C(C)O3)C(C)C(=O)OC(CC)C(C)(O)C(O)C(C)C(=O)C(C)CC2(C)O)OC(C)CC1N(C)C (stereo not given),/,-2%,/,/,/
Cc1ccc(C2c3[nH]c4ccccc4c3CCN2C(=O)CCC2CCCC2)cc1 (stereo not given),10µM*,/,-5%,-24%,3%
CCc1ccc(NC(=O)c2ccc(F)c(S(=O)(=O)NCCc3ccc(OC)c(OC)c3)c2)cc1,10µM*,/,-90%,12%,-20%
Cc1c(C(=O)N2CCCC2)oc2c1-c1nn(CC(=O)NCc3cccc(Br)c3)cc1CC2,7%,/,-28%,-12%,-4%
Cc1cc(C(=O)CN2C(=O)NC3(CCCc4sccc43)C2=O)c(C)n1-c1ccccc1 (stereo not given),?,1%,-20%,5%,16%
CC(C)CCn1nnnc1CN1CCN(C(c2ccccc2)c2ccccc2)CC1,13µM*,8%,-13%,-3%,-10%
Cc1cc(NC(=O)CSc2nc(-c3ccco3)cc(C(F)(F)F)n2)n(-c2ccccc2)n1,-25%,9%,-7%[57.5 µM],9%,-11%
CC(C)=CCC[C@H](C)C[C@@H]1CC2=C(C(=O)OC(C)(C)O2)[C@H](c2ccc(F)cc2)O1,?,-1%,-23%,/,8%
O=C(NC(NC(=S)Nc1ccc(Cl)cc1)C(Cl)(Cl)Cl)c1ccco1 (stereo not given),3.5µM*,-2%,-36%,-26%,?
CN1C(=O)/C(=C/c2ccccc2OCc2cccc(F)c2)N(C)C1=S,5.6µM*,12%,-19%,-15%,-4%
CSC(=Nc1ccccc1)N=C(SCc1ccccc1)N(C)C,3.5µM*,-24%,-6%,?,5.6µM*
CC1(C)C2CCC1(C)C(NC(=O)/C=C/c1ccccc1)C2 (stereo not given),7.1µM*,4%,-24%,22%,-10%
O=S(=O)(O)OCC1OC(COS(=O)(=O)O)(C2(OS(=O)(=O)O)OC(CO)C(OS(=O)(=O)O)C(OS(=O)(=O)O)C2OS(=O)(=O)O)C(OS(=O)(=O)O)C1OS(=O)(=O)O (stereo not given),/,15%,/,/,/
